# Assay results: PubChem BioAssay (NCATS)
# Several values for one entry are separate records, joined by “and”; a condition that tells them apart may be missing. Equal entries are not always repeated. Records with an inconclusive call do not appear. Activity calls are given as the source filed them. Unless noted, calls come from the whole dose curve.
# Target: alpha-glucosidase (Oryza sativa, rice) (UniProt Q653V4)
# Experiment: Counterscreen for Glucocerebrosidase Inhibitors: qHTS Assay for Rice alpha-Glucosidase at pH 5.0 (AID 997; active = well fitted curve in the direction sought with a large enough effect;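 note: 0% = full activity with enzyme and -100% = basal without enzyme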)
# Details: rice alpha-glucosidase enzyme activity; series mostly up to 76.9 µM; activity change, negative = inhibition: at the top concentration
# Procedure, shortened: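 Endpoint fluorogenic assay at pH 5.0: compounds (0.7 nM to 77 uM) titrated against 4 nM rice enzyme and 400 uM 4-MU-alpha-glucoside for 20 min at room temperature; NaOH/glycine stop, read ex 365/em 440 nm, Hill-fitted AC50.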
row,Structure (SMILES),"activity change, negative = inhibition"
1,CC(=O)[C@H]1CC[C@H]2[C@@H]3CCC4=CC(=O)CC[C@]4(C)[C@H]3CC[C@]12C,-4.32% (inactive)
2,NC(=O)c1cccc(N)c1,1.76% (inactive)
3,CC(C)(C)NC(=O)[C@H]1CC[C@H]2[C@@H]3CC[C@H]4NC(=O)C=C[C@]4(C)[C@H]3CC[C@]12C,-0.972% (inactive)
4,Cc1ccc(S(=O)(=O)N[C@@H](Cc2ccccc2)C(=O)CCl)cc1,-0.693% (inactive)
5,COc1cc2ncnc(Nc3cccc(Cl)c3)c2cc1OC,-2.37% (inactive)
6,N[C@@H](Cc1ccc(O)c(O)c1)C(=O)O,-2.5% (inactive)

# System: not listed separately
# Experiment: qHTS Assay for Lipid Storage Modulators (AID 1519); for activity change, negative = inhibition: % is set by controls: 0 for no effect and ±100 for the full control effect
# Details: Drosophila S3 cells, BODIPY lipid droplet/cell ratio, laser cytometry; at 25.7 µM (top of the series); cells loaded with oleic acid
# Procedure, shortened: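 Cells seeded at 5,000 per well were treated with compounds over a concentration series and loaded with oleic acid (400 uM, as added). Lipid droplet fluorescence (488 nm excitation, 500-530 nm channel) was read by laser-scanning cytometry and normalized to 20 uM Triacsin C.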
row,Structure (SMILES),"activity change, negative = inhibition"
1,NNC(=O)c1ccncc1,-0.316% (inactive)
2,COc1cnc(NS(=O)(=O)c2ccc(N)cc2)nc1,-0.0044% (inactive)
3,COc1cc(NS(=O)(=O)c2ccc(N)cc2)nc(OC)n1,-1.42% (inactive)
4,NC(N)=NC(N)=NCCc1ccccc1,-0.801% (inactive)
5,Cc1cccc(Nc2ccncc2S(=O)(=O)NC(=O)NC(C)C)c1,-1.07% (inactive)
6,N=C(N)c1ccc(OCCCCCOc2ccc(C(=N)N)cc2)cc1,-3.38% (inactive)
7,Cc1nnc(NS(=O)(=O)c2ccc(N)cc2)s1,0.279% (inactive)
8,O=C(O)c1cccnc1,-4.1% (inactive)
9,CC(C)(Sc1cc(C(C)(C)C)c(O)c(C(C)(C)C)c1)Sc1cc(C(C)(C)C)c(O)c(C(C)(C)C)c1,-2.44% (inactive)
10,CCn1cc(C(=O)O)c(=O)c2cc(F)c(N3CCNCC3)cc21,0.231% (inactive)
11,Nc1ccc(S(=O)(=O)Nc2ccccn2)cc1,-0.611% (inactive)

# Same assay, conditions: Drosophila S3 cells, BODIPY lipid droplet/cell ratio, laser cytometry; at 57.5 µM (top of the series); cells loaded with oleic acid
row,Structure (SMILES),"activity change, negative = inhibition"
1,Cc1ncc([N+](=O)[O-])n1CCO,8.03% (inactive)
2,CC(=O)[C@H]1CC[C@H]2[C@@H]3CCC4=CC(=O)CC[C@]4(C)[C@H]3CC[C@]12C,1.11% (inactive)
3,O=C(N[C@H](CO)[C@H](O)c1ccc([N+](=O)[O-])cc1)C(Cl)Cl,4.84% (inactive)
4,COc1cnc(NS(=O)(=O)c2ccc(N)cc2)nc1,4.6% (inactive)
5,COc1cc(NS(=O)(=O)c2ccc(N)cc2)nc(OC)n1,14.8% (inactive)
6,NC(=O)c1cccc(N)c1,7.95% (inactive)
7,Cc1cccc(Nc2ccncc2S(=O)(=O)NC(=O)NC(C)C)c1,6.92% (inactive)
8,N=C(N)c1ccc(OCCCCCOc2ccc(C(=N)N)cc2)cc1,3.95% (inactive)
9,CN1CCCC(n2nc(Cc3ccc(Cl)cc3)c3ccccc3c2=O)CC1 (centres undefined),4.52% (inactive)
10,Cc1nnc(NS(=O)(=O)c2ccc(N)cc2)s1,7.74% (inactive)
11,O=C(O)c1cccnc1,5.73% (inactive)
12,CC(C)(Sc1cc(C(C)(C)C)c(O)c(C(C)(C)C)c1)Sc1cc(C(C)(C)C)c(O)c(C(C)(C)C)c1,6.58% (inactive)
13,CC1=NN(c2ccccc2)C(=O)C1,5.32% (inactive)
14,CCn1cc(C(=O)O)c(=O)c2cc(F)c(N3CCNCC3)cc21,8.94% (inactive)
15,COc1c(N2CCNC(C)C2)c(F)cc2c(=O)c(C(=O)O)cn(C3CC3)c12 (centres undefined),6.55% (inactive)
16,Nc1ccc(S(=O)(=O)Nc2ccccn2)cc1,8.46% (inactive)

# Same assay, conditions: Drosophila S3 cells, BODIPY lipid droplet/cell ratio, laser cytometry; measured here: cell count channel max response; cells loaded with oleic acid
row,Structure (SMILES),max response
1,Cc1ncc([N+](=O)[O-])n1CCO,17.2%
2,NNC(=O)c1ccncc1,-8.98%
3,CC(=O)[C@H]1CC[C@H]2[C@@H]3CCC4=CC(=O)CC[C@]4(C)[C@H]3CC[C@]12C,-15.2%
4,O=C(N[C@H](CO)[C@H](O)c1ccc([N+](=O)[O-])cc1)C(Cl)Cl,-11.7%
5,COc1cnc(NS(=O)(=O)c2ccc(N)cc2)nc1,-12.6% and 15.3%
6,COc1cc(NS(=O)(=O)c2ccc(N)cc2)nc(OC)n1,-11.2% and 9.08%
7,NC(N)=NC(N)=NCCc1ccccc1,4.96%
8,NC(=O)c1cccc(N)c1,35.3%
9,Cc1cccc(Nc2ccncc2S(=O)(=O)NC(=O)NC(C)C)c1,-3.68% and 16.7%
10,N=C(N)c1ccc(OCCCCCOc2ccc(C(=N)N)cc2)cc1,3.1% and 6.27%
11,CN1CCCC(n2nc(Cc3ccc(Cl)cc3)c3ccccc3c2=O)CC1 (centres undefined),-4.14%
12,Cc1nnc(NS(=O)(=O)c2ccc(N)cc2)s1,-3.37% and -1.8%
13,O=C(O)c1cccnc1,-11.4% and 15.3%
14,CC(C)(Sc1cc(C(C)(C)C)c(O)c(C(C)(C)C)c1)Sc1cc(C(C)(C)C)c(O)c(C(C)(C)C)c1,2.96% and 13.3%
15,CC1=NN(c2ccccc2)C(=O)C1,16.1%
16,CCn1cc(C(=O)O)c(=O)c2cc(F)c(N3CCNCC3)cc21,-2.5% and 14.7%
17,COc1c(N2CCNC(C)C2)c(F)cc2c(=O)c(C(=O)O)cn(C3CC3)c12 (centres undefined),19.6%
18,Nc1ccc(S(=O)(=O)Nc2ccccn2)cc1,-5.02% and 31.9%

# Same assay, conditions: Drosophila S3 cells, BODIPY lipid droplet/cell ratio, laser cytometry; measured here: lipid channel max response; cells loaded with oleic acid
row,Structure (SMILES),max response
1,Cc1ncc([N+](=O)[O-])n1CCO,27.3%
2,NNC(=O)c1ccncc1,-8.54%
3,CC(=O)[C@H]1CC[C@H]2[C@@H]3CCC4=CC(=O)CC[C@]4(C)[C@H]3CC[C@]12C,-13.1%
4,O=C(N[C@H](CO)[C@H](O)c1ccc([N+](=O)[O-])cc1)C(Cl)Cl,-6.22%
5,COc1cnc(NS(=O)(=O)c2ccc(N)cc2)nc1,-11.3% and 19.8%
6,COc1cc(NS(=O)(=O)c2ccc(N)cc2)nc(OC)n1,-12.8% and 25.1%
7,NC(N)=NC(N)=NCCc1ccccc1,5.89%
8,NC(=O)c1cccc(N)c1,59.1%
9,Cc1cccc(Nc2ccncc2S(=O)(=O)NC(=O)NC(C)C)c1,-4.97% and 28.2%
10,N=C(N)c1ccc(OCCCCCOc2ccc(C(=N)N)cc2)cc1,-0.0009% and 12.3%
11,CN1CCCC(n2nc(Cc3ccc(Cl)cc3)c3ccccc3c2=O)CC1 (centres undefined),2.11%
12,Cc1nnc(NS(=O)(=O)c2ccc(N)cc2)s1,-7.15% and 7.76%
13,O=C(O)c1cccnc1,-16.2% and 21.7%
14,CC(C)(Sc1cc(C(C)(C)C)c(O)c(C(C)(C)C)c1)Sc1cc(C(C)(C)C)c(O)c(C(C)(C)C)c1,1.97% and 25.1%
15,CC1=NN(c2ccccc2)C(=O)C1,20.6%
16,CCn1cc(C(=O)O)c(=O)c2cc(F)c(N3CCNCC3)cc21,-2.45% and 30%
17,COc1c(N2CCNC(C)C2)c(F)cc2c(=O)c(C(=O)O)cn(C3CC3)c12 (centres undefined),29.5%
18,Nc1ccc(S(=O)(=O)Nc2ccccn2)cc1,-4.54% and 46.5%
